Values without a mark were called inactive. Inconclusive results are not listed. The source made the active and inactive calls. Unless noted, the call rests on the fitted dose curve; in most records, active means well fitted curve in either direction with a large enough effect (not every such curve was filed as active); inconclusive means small, poorly fitted or top-dose-only effect, or another doubt; inactive means flat fitted curve, though single readings scatter. Bounds are passed on as bounds.

The record followed here is PubChem BioAssay (NCATS).

For experiment [1], the target named is Lysosomal acid glucosylceramidase (Homo sapiens) (UniProt P04062). The experiment in a line: Glucocerebrosidase-p2 (AID 348; in the data active means potency below about 10 µM; further: potency means the concentration at half of the fitted maximal effect). The following applies: purified GBA, blue fluorogenic substrate, 40 min. An outline of the steps:
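Normal human glucocerebrosidase (0.2 nM) with blue fluorogenic substrate (80 uM final) in citrate/phosphate pH 5.9 with 10mM sodium taurocholate, 0.01% tween-20; 40 min RT, NaOH/glycine stop; fluorescence Ex 365/Em 440; AC50 from a titration from 0.6 nM upwards.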

Experiment [2] can be described thus: AP1 Signaling Pathway (AID 357).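 Further: ME-180 reporter cells stimulated with EGF at its EC50 level; on the % scale 0 is the no-effect control and ±100 the full control effect.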 The following applies: ME-180 AP-1-bla reporter, EGF-induced, beta-lactamase ratio, 5 h; at 7.69 µM (top of the series) unless noted. An outline of the steps: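 A ratiometric CCF4 readout (405 nm excitation; 460 and 530 nm emission) quantified AP-1-driven beta-lactamase in ME-180 cells after 5 h with compound and EC50 EGF; AC50 values were derived for activators and inhibitors.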

In experiment [3] the target is Cytochrome P450 1A2 (Homo sapiens) (UniProt P05177). The experiment in a line: p450-cyp1a2 (AID 410; calls by dose curve; further: potency means the concentration at half of the fitted maximal effect;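 on activity change, negative = inhibition: -100% = full effect of reference inhibitor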). The conditions noted are these: recombinant CYP1A2, luciferin-ME demethylation, luminescence; series mostly up to 11.4 µM. The method, boiled down:
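20nM CYP1A2, 100uM Luciferin-ME (=Km), 100mM KPO4; cpd 10 min RT; +NADPH regen, 60 min RT; stop/detect 20 min; luminescence. Normalized to furafylline 57 uM = full inhibition.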

Experiment [4] is described as follows: Stat Signaling Pathway (AID 446).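 Further: ME-180 cervical cancer cells given 40 pM IL-6 alongside compound; SIE-controlled beta-lactamase reporter measured as 460/530 nm FRET emission ratio; on the % scale 0 is the no-effect control and ±100 the full control effect.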 The following applies: ME-180 SIE beta-lactamase reporter, IL-6 stimulated, 5 h; at 7.69 µM (top of the series) unless noted. The method, boiled down:
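Normalization used AC90 stimulation (300 pM IL-6) and AC90 inhibition (125 nM pan-JAK inhibitor at 40 pM IL-6). The underlying signal is SIE-driven beta-lactamase in ME-180 cells after 5 h IL-6 exposure with compound.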

Experiment [5] addresses Glucocorticoid receptor (Homo sapiens) (UniProt P04150). The experiment in a line: GR-GFP Redistribution (AID 450;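 active means compounds whose dose series gives a full or clear partial fitted curve of increased nuclear translocation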; further: potency means the concentration at half of the fitted maximal effect). The conditions noted are these: U2OS GR-GFP nuclear translocation, laser cytometry, 2 h.
Experiment [6] shares this target. As to the kind of experiment: GR-EFC Redistribution (AID 451; calls by dose curve; further: potency means the concentration at half of the fitted maximal effect). The following applies: CHO-K1 GR-EFC translocation, beta-gal luminescence, 2 h. The method, boiled down: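 CHO-K1 cells stably expressing nuclear-localized β-gal enzyme acceptor and GR fused C-terminally to the enzyme donor fragment; ligand-driven nuclear translocation restores β-gal by complementation. Compounds titrated up to 46 uM final, 2 h at 37 °C; luminescence read.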

The target of experiment [7] is Mitogen-activated protein kinase 10 (Mus musculus) (UniProt Q61831). The experiment in a line: JNK3 AlphaScreen Assay (AID 530).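 Further: kinase came from lysate of stimulated human HepG2 cells; signal reports phosphorylation of biotinylated GST-cJun 1-79 at Ser73 with 10 µM ATP; on the % scale 0 is the no-effect control and ±100 the full control effect.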 The conditions noted are these: JNK3 lysate, c-Jun phosphorylation; series mostly up to 11.4 µM. An outline of the steps:
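Biotinylated GST-cJun(1-79) served as substrate for JNK3 in HepG2 lysates stimulated with IL-1beta and TNF-alpha. ATP was 10 uM final, pH 7.6. Ser73 phosphorylation was quantified by AlphaScreen (680 nm excitation).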
For orientation: In Alpha technology, singlet oxygen from a donor bead excites a nearby acceptor bead.

Experiment [8] concerns the target Cytochrome P450 3A4 (Homo sapiens) (UniProt P08684). As to the kind of experiment: qHTS Assay for Inhibitors and Substrates of Cytochrome P450 3A4 (AID 884; active means well fitted curve in the direction sought with a large enough effect; an effect the other way counts as inactive or inconclusive; further: potency means the concentration at half of the fitted maximal effect; nearly all actives have a fitted effect of over 50% in size). The conditions noted are these: recombinant CYP3A4, Luciferin-PPXE luminescence; series mostly up to 57.1 µM. An outline of the steps: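 Luminescent readout of luciferin produced by CYP3A4 (20 nM) dealkylation of Luciferin-PPXE, 25 uM (its KM). NADPH-driven reaction ran 60 min at RT after 10 min compound preincubation; data scaled to 57 uM ketoconazole as 100% inhibition.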
For orientation: In qHTS, concentration-response curves come from the screen itself.

Experiment [9] shares this target. As to the kind of experiment: qHTS Assay for Activators of Cytochrome P450 3A4 (AID 885; active means well fitted curve in the direction sought with a large enough effect; an effect the other way counts as inactive or inconclusive; further: nearly all actives have a fitted effect of over 65% in size). The conditions noted are these: recombinant CYP3A4, Luciferin-PPXE luminescence, 60 min; series mostly up to 11.4 µM. An outline of the steps:
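Human CYP3A4 dealkylates Luciferin-PPXE to luciferin, which luciferase detection converts to light. Substrate was at its KM (25uM), buffer 200mM KPO4, reaction 60 min at RT.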

The target of experiment [10] is Cytochrome P450 2D6 (Homo sapiens) (UniProt P10635). The experiment in a line: qHTS Assay for Inhibitors and Substrates of Cytochrome P450 2D6 (AID 891; active means well fitted curve in the direction sought with a large enough effect; an effect the other way counts as inactive or inconclusive; further: potency means the concentration at half of the fitted maximal effect; nearly all actives have a fitted effect of over 60% in size). The conditions noted are these: recombinant CYP2D6, luciferin-ME EGE luminescence; series mostly up to 11.4 µM. An outline of the steps:
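Luminescent read-out of luciferin formed by 5 nM human CYP2D6 demethylating 30 uM Luciferin-ME EGE (Km level) over 60 min at room temperature after NADPH regeneration addition. Data normalized to full inhibition by 1.43 uM quinidine.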

The target in experiment [11] is Cytochrome P450 2C19 (Homo sapiens) (UniProt P33261). The experiment in a line: qHTS Assay for Inhibitors and Substrates of Cytochrome P450 2C19 (AID 899; active means well fitted curve in the direction sought with a large enough effect; an effect the other way counts as inactive or inconclusive; further: nearly all actives have a fitted effect of over 60% in size; further: potency means the concentration at half of the fitted maximal effect; on activity, negative = inhibition: on the % scale 0 is the no-effect control and ±100 the full control effect). The conditions noted are these: recombinant CYP2C19, luciferin-H EGE luminescence; series mostly up to 11.4 µM. The method, boiled down:
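NADPH-dependent conversion of Luciferin-H EGE (10uM, at KM) by 5nM enzyme in 50mM KPO4, 60 min at 37C following 10 min compound preincubation. Stopped with luciferin detection buffer; luminescence read after 20 min.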

In experiment [12] the target is 3',5'-cyclic-AMP phosphodiesterase 4B (Homo sapiens) (UniProt Q07343). As to the kind of experiment: qHTS Assay for Inhibitors of PDE-IV (AID 607; active means well fitted activation curve with a large enough effect in the main read-out, with a control signal flat, not every such curve was filed as active; further: % of control where 0% means no effect). The conditions noted are these: HEK293 ACTOne CNG channel cells, membrane potential fluorescence; series mostly up to 22.9 µM. An outline of the steps:
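HEK293 ACTOne cells with CNG channel (1000/well), endogenous PDE4; membrane potential dye, compounds up to 22.9 uM final. Fluorescence Ex 535/Em 590; RO 20-1724 (100 uM final) as reference.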

Experiment [13] is described as follows: qHTS Assay for Identification of Small Molecule Agonists for Hypoxia Response Element Signaling Pathway (AID 914; active means well fitted activation curve with a large enough effect in the signal ratio, with a control signal flat, not every such curve was filed as active; the % refers to the signal ratio; further: % of control where 0% means no effect). The following applies: ME-180 (cervical carcinoma) HRE-bla reporter, beta-lactamase ratio, CoCl2, 17 h; activation: hits give high values. The method, boiled down:
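HRE-bla ME-180 cells, overnight plating in Opti-MEM with 0.5% dialyzed FBS; cpd titration + EC50 CoCl2, 17 h, 37 degrees Celsius; CCF4 2.5 h RT; 460/530 nm ratio; AC50.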

3',5'-cyclic-AMP phosphodiesterase 4B (Homo sapiens), sequence (Q07343 whole entry, looked up): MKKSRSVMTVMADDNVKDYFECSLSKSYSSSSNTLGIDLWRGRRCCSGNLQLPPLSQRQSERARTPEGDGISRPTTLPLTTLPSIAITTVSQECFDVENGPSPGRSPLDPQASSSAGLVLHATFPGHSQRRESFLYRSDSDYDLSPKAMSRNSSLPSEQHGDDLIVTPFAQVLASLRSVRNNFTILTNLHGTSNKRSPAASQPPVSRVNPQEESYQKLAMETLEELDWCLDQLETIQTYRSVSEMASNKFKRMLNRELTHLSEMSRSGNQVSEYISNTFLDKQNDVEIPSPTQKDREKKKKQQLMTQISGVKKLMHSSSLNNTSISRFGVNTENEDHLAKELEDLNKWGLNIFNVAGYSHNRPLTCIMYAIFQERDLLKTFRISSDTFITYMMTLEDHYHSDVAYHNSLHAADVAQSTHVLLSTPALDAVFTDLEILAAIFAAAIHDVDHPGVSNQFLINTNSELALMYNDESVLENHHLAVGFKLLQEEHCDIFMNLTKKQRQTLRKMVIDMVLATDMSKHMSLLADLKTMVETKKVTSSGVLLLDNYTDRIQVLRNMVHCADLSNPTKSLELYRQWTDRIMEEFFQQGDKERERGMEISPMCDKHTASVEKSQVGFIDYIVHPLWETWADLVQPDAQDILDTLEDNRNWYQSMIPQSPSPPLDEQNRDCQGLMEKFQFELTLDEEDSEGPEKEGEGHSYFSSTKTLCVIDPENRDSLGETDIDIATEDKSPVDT
Cytochrome P450 1A2 (Homo sapiens), sequence (P05177 whole entry, looked up): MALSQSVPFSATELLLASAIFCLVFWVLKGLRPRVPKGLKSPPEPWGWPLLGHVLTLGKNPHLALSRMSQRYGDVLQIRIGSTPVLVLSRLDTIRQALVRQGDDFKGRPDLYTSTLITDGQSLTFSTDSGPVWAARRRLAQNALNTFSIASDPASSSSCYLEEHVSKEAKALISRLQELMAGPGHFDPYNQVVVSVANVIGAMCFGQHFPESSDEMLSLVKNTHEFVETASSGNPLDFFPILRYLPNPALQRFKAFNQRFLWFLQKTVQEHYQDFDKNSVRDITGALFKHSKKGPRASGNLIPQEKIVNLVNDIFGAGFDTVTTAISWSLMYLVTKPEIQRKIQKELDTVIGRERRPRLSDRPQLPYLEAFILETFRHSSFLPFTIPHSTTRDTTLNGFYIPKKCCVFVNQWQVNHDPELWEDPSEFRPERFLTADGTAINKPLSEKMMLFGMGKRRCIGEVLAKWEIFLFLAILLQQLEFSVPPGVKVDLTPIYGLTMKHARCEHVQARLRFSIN
Glucocorticoid receptor (Homo sapiens), sequence (P04150 whole entry, looked up, the tested form may be a part): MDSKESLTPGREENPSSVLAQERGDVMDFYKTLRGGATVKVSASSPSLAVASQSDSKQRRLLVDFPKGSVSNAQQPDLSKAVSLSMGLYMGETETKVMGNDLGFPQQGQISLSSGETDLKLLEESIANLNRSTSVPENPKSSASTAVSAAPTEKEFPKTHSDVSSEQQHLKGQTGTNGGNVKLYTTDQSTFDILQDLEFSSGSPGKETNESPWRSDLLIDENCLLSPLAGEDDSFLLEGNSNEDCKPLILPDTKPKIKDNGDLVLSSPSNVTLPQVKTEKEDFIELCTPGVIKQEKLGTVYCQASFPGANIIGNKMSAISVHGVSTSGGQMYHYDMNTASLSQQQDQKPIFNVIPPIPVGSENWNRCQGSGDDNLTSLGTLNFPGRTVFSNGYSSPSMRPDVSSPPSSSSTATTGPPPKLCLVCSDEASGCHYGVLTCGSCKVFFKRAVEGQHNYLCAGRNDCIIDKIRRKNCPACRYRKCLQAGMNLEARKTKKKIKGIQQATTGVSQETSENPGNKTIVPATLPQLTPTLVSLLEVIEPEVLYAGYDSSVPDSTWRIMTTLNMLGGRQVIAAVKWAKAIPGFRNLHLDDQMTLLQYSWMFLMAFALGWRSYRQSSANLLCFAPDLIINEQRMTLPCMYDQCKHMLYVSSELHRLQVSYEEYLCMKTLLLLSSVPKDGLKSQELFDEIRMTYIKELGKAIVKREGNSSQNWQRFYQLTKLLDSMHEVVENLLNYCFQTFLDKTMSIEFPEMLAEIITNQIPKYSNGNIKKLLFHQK
Lysosomal acid glucosylceramidase (Homo sapiens), sequence (P04062 whole entry, looked up): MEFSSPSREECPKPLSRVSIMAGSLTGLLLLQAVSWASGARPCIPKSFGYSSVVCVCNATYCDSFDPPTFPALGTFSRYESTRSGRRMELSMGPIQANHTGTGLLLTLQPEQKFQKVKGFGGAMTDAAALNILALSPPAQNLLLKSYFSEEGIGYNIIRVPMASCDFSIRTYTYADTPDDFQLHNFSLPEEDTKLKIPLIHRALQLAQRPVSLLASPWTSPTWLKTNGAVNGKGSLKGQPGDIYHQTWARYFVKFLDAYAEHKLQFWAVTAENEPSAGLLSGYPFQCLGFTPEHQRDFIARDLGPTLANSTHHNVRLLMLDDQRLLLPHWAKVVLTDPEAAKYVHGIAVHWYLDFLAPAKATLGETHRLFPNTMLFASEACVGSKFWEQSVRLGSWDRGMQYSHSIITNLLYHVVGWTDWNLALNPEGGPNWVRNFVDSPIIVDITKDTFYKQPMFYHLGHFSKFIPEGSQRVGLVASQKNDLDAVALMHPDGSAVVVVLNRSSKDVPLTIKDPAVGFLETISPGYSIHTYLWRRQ
Cytochrome P450 3A4 (Homo sapiens), sequence (P08684 whole entry, looked up): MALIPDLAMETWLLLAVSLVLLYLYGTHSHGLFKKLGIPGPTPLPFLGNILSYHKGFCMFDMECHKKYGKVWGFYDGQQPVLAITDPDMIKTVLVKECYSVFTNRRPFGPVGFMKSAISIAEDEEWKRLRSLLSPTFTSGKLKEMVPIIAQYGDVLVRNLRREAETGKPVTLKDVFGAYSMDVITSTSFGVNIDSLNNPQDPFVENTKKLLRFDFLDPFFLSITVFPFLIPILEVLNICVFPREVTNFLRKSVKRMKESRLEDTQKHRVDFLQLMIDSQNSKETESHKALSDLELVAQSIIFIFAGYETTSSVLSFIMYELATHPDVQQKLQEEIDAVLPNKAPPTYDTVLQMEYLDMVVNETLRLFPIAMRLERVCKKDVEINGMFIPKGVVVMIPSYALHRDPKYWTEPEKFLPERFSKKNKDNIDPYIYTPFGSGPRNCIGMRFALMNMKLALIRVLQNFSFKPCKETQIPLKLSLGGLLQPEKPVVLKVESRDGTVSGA
Cytochrome P450 2C19 (Homo sapiens), sequence (P33261 whole entry, looked up): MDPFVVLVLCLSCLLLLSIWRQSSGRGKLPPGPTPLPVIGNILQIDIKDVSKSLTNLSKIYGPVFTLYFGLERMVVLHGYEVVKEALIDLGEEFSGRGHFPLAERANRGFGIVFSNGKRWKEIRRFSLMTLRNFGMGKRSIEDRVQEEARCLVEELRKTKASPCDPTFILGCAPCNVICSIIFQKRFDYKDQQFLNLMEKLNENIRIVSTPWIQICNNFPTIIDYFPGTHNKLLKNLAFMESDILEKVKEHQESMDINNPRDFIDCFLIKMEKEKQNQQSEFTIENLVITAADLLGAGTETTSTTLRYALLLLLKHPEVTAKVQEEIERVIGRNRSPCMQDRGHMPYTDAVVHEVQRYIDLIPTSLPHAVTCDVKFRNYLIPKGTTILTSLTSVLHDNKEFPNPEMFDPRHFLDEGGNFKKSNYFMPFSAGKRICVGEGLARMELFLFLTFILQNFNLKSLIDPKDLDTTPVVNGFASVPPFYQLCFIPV
Cytochrome P450 2D6 (Homo sapiens), sequence (P10635 whole entry, looked up): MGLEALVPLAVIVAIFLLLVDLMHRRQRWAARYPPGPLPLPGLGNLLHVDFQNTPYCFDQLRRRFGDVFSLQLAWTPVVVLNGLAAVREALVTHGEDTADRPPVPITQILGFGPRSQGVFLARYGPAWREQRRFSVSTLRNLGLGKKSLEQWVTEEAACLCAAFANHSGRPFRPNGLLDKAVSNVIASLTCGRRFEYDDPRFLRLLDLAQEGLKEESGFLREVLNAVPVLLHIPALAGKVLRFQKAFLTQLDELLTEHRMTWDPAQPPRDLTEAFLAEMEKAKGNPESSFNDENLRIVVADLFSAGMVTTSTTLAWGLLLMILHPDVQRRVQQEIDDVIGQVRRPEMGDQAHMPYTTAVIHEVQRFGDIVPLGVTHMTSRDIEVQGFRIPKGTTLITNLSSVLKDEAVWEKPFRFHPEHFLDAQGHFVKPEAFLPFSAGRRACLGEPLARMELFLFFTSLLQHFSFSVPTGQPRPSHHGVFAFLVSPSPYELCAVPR

With `CC1CCN(CC(=O)N2c3ccccc3Sc3cc4ccccc4cc32)CC1`, the Potency is greater than 11.4 µM in experiment [1]; 3.98 µM (active) in experiment [3]; greater than 46 µM in experiment [5]; greater than 9.22 µM in experiment [6]; 3.98 µM (active) in experiment [8]; 3.98 µM (active) in experiment [10]. The Potency in experiment [11] is 3.16 µM (active). The activity change, negative = inhibition in experiment [2] is 28.3%. For the same compound, the activity, negative = inhibition in [4] was 9.28%. Besides, the Potency result in experiment [7] and in [9] was “inactive” throughout.
For the compound `Cc1[nH]n(-c2ccc(S(=O)(=O)O)cc2)c(=O)c1N=Nc1ccccc1`, the Potency in experiment [1] is greater than 11.4 µM; in experiment [5], greater than 46 µM; in experiment [6], greater than 9.22 µM. Moreover, the activity change, negative = inhibition in [2] was -16.3%. Besides, the Potency entry in experiment [3], in experiment [7], in experiment [12] and in experiment [11] was “inactive” each time. The activity, negative = inhibition in [4] was -16.2%. Further, in [13], the activation is 27.8%.
Turning to `Nc1ccccc1S[C@@H](C[N+](=O)[O-])c1ccc2c(c1)OCO2`, the Potency in experiment [1] is greater than 11.4 µM; in experiment [3], 0.631 µM (active); in experiment [5], greater than 46 µM; in [6], greater than 9.22 µM; in experiment [10], 3.98 µM (active); in experiment [11], 1.58 µM (active). Also, the activity change, negative = inhibition in experiment [2] is 11.2%. Further, the activity, negative = inhibition in [4] was -19.6%. For the same compound, the Potency entry in experiment [7] and in experiment [9] was “inactive” in each case.
Take `Cn1c(=O)c2c(nc(C(=N)SCC(=O)O)n2C)n(C)c1=O`: the Potency was greater than 11.4 µM in experiment [1], 1.26 µM (active) in [3], greater than 46 µM in experiment [5] and greater than 9.22 µM in experiment [6]. Also, the activity change, negative = inhibition in [2] was -5.29%. For the same compound, the activity, negative = inhibition in experiment [4] is -6.13%. Also, the Potency result in experiment [7], in experiment [12] and in experiment [11] was “inactive” throughout.
Turning to `CN(C)S(=O)(=O)c1ccc(Nc2ccc(O)c3c2C(=O)c2c([N+](=O)[O-])ccc(O)c2C3=O)cc1`, the Potency in experiment [1] is greater than 11.4 µM; in [3], 0.126 µM (active); in [5], greater than 46 µM; in [6], greater than 9.22 µM. In [2], the activity change, negative = inhibition is -13.4%. Further, the activity, negative = inhibition in experiment [4] is 23.6%. Also, the Potency entry in [12] was “inactive”.
As to `Clc1ccc2c(NC3CCC(N4CCCCC4)CC3)ccnc2c1` (centres undefined), the Potency in experiment [1] is greater than 11.4 µM; in [5], greater than 46 µM; in experiment [6], greater than 9.22 µM. Besides, the activity change, negative = inhibition in experiment [2] was -12.3%; in experiment [3] it was -15.7% [at 2.29 µM]. The activity, negative = inhibition in experiment [4] is 3.71%. Also, the Potency result in experiment [12] and in [11] was “inactive” throughout.
For the compound `Clc1ccccc1NN(Cc1ccccn1)c1ccccc1Cl`, the Potency in [1] was greater than 11.4 µM; in experiment [5], greater than 46 µM; in experiment [6] it was greater than 9.22 µM; in experiment [11], 3.98 µM (active). Moreover, the activity change, negative = inhibition was -10% in [2] and -22.4% [at 2.29 µM] in [3]. Also, the activity, negative = inhibition in [4] was -11%. In addition, the Potency result in experiment [7] and in experiment [12] was “inactive” in each case.
